PubChem BioAssay AID504441 (Broad Institute, 2011)
The campaign covered roughly 310,000 compounds. About 1,300 (0.42%) were called active. This is one part of a sample in which actives are shown more often than they occur. Cut-off read from the data, not from the text of the source: active = inhibition above about 50%; inactive = the rest.

The compounds below were run against Dual specificity tyrosine-phosphorylation-regulated kinase 1A (Rattus norvegicus) (UniProt Q63470) (assay: inhibition of Dyrk1A kinase activity – biochemical, single point, plate reader, primary screen (AID 504441;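 note: plate controls were vehicle with enzyme for no effect and no enzyme for full effect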)). Conditions: ADP-Glo luminescence, NFATc1 peptide, at 12.5 µM, stronger effect = higher value.

Structure (SMILES) | inhibition
CCOC(=O)Cn1c(-c2cccnc2Cl)nc2ccccc21 | 80.1% (active)
COc1cc(/C=C/c2ccc(/C=C/c3cc(OC)c(OC)c(OC)c3)cc2)cc(OC)c1OC | -1.84% (inactive)
CN(C)C(=S)N=c1ssc(=S)n1Cc1ccco1 | 0.385% (inactive)
CCOc1cc(/C=C2\SC(N3CCCC(C)C3)=NC2=O)ccc1O (configuration not stated) | 31.5% (inactive)
COc1ccc(-c2cc(=O)c3c(O)cc(O[C@@H]4O[C@H](CO[C@@H]5O[C@@H](C)[C@H](O)[C@@H](O)[C@H]5O)[C@@H](O)[C@H](O)[C@H]4O)cc3o2)cc1O | -6.42% (inactive)
COc1ccc(C(CNC(=O)c2cccc(S(=O)(=O)Nc3ccc(Br)cc3)c2)N(C)C)cc1 (configuration not stated) | -0.345% (inactive)
COc1ccc2oc(C(=O)NCc3ccco3)c(C)c2c1 | 19.2% (inactive)
CN(CCc1ccccc1)C(=O)c1cccc(NC(=O)Cc2cccc(NC(=O)C3CCCN(C(=O)C4CCC4)C3)c2)c1 (configuration not stated) | -0.693% (inactive)
OCC(O)C1OCOC(C(O)CO)C1O (configuration not stated) | -1.78% (inactive)
O=C(C1CCN(S(=O)(=O)c2ccc(Br)s2)CC1)N1CCN(c2ccccc2)CC1 | 2.78% (inactive)
CCC1([N+](=O)[O-])COC(c2ccc(C(C)C)cc2)OC1 (configuration not stated) | -3.06% (inactive)
O=[N+]([O-])c1cc(Br)c(O)c(/C=N/Nc2nc3ccccc3s2)c1 | 32.7% (inactive)
COc1ccc2c(Cl)c(C(=O)NCc3ccco3)sc2c1 | 54.5% (active)
COc1ccc(Oc2cn[nH]c2-c2ccc(OC)cc2O)cc1 | 11.8% (inactive)
COC(=O)C(C)Oc1ccc2c(c1)O/C(=C\c1cccc(Br)c1)C2=O (configuration not stated) | -2.95% (inactive)
CCCCN(C(=O)CSCc1ccc(C)cc1)c1c(N)n(Cc2ccccc2)c(=O)[nH]c1=O | -1.45% (inactive)
CC(=O)Nc1cccc(C(=O)OCC(=O)c2ccc3c(c2)OCO3)c1 | 69.4% (active)
O=S1(=O)CSCS(=O)(=O)C1 | -4.37% (inactive)
CCOCCCNC(=O)C(NC(=O)c1ccc(=O)[nH]c1)c1ccc(Cl)cc1 (configuration not stated) | 62.1% (active)
O=C(OCCOc1ccccc1Cl)c1cc(S(=O)(=O)N2CCCCC2)ccc1N1CCOCC1 | -7.28% (inactive)
C[C@H]1CN([C@@H](C)CO)C(=O)Cc2cc(NC(=O)Cc3ccccc3)ccc2O[C@H]1CN(C)S(=O)(=O)c1cccs1 | -0.989% (inactive)
CC(=O)C1C(c2ccc(Cl)cc2)NC(=O)NC1(O)C(F)(F)F (configuration not stated) | 57.4% (active)
NC(=O)C1(N2CCCC2)CCN(Cc2ccccc2)CC1 | -3.22% (inactive)

Structure (SMILES) | inhibition
CCc1n[nH]c(=S)n1/N=C/c1c[nH]c2ccc(Br)cc12 | 50.2% (active)
COc1ccc2oc(N)nc2c1 | 7.05% (inactive)
O=C(CC1SCCNC1=O)Nc1ccc(Cl)c(Cl)c1 (configuration not stated) | -4.03% (inactive)
COc1ccc(CNCCCNCc2ccc(OC)c(OC)c2)cc1OC | -3.55% (inactive)
Cc1ccc(S(=O)(=O)n2oc(=O)c(C3CCCCC3)c2N)cc1 | -0.128% (inactive)
CC1CCN(C2=NC(=O)/C(=C/c3ccc(O)cc3)S2)CC1 | 22.4% (inactive)
CCOC(=O)C1CCCN(C(=O)C2CCN(S(=O)(=O)c3ccc(Cl)c(C(F)(F)F)c3)CC2)C1 (configuration not stated) | -9.38% (inactive)
CC(=O)OCC1(O)CC23CCC4c5ccoc5CCC4(C)C2CCC1C3 (configuration not stated) | 7.82% (inactive)
COc1ccc(/C=C2/CCCc3ccccc3C2=O)cc1 | 11.6% (inactive)
COc1ccc(C2NCCCC2c2ccccc2)cc1 (configuration not stated) | -2.56% (inactive)
Oc1ccc(-c2nc3ccccc3nc2-c2ccc(O)cc2O)c(O)c1 | 76.3% (active)
CC(=O)Nc1cccc(Nc2nc(-c3cccs3)nc3ccccc23)c1 | 26.8% (inactive)
O=C(Cc1ccc([N+](=O)[O-])cc1)NCCc1ccc2c(c1)OCO2 | 3.06% (inactive)
CN(CCc1ccccc1)C(=O)c1cccc(NC(=O)Cc2cccc(NC(=O)C3CCCN(C(=O)CCc4ccccc4)C3)c2)c1 (configuration not stated) | 0.419% (inactive)
Cc1ccnc(NS(=O)(=O)c2ccc(NC(=O)c3oc4ccccc4c3C)cc2)n1 | 28.5% (inactive)
O=C1C=C(NS(=O)(=O)c2ccccc2)C(=O)c2ccccc21 | 0.22% (inactive)
Cn1c(=O)[nH]c(=O)c2c1nc(N1CCN(C(c3ccccc3)c3ccccc3)CC1)n2CCO | 1.27% (inactive)
O=[N+]([O-])c1ccc(COc2ccccc2CN2CCOCC2)cc1 | 4.81% (inactive)
Oc1cccc(CCc2ccccn2)c1 | 7.91% (inactive)
Nc1nonc1-n1nnc(C(=O)N/N=C\c2ccncc2)c1CN1CCCCC1 | 77.4% (active)
Cc1ccc(/C=C(\C#N)C(=O)Nc2cccc3ncccc23)o1 | 84.4% (active)
COc1cc(OC)cc(-c2cc3ccc(F)cc3cn2)c1 | 13.1% (inactive)
Cc1ccnc(NS(=O)(=O)c2ccc(NC(=O)c3oc4ccc(F)cc4c3C)cc2)n1 | 1.02% (inactive)

Structure (SMILES) | inhibition
CCc1cc2c(N3CCN(c4nnc(CC)s4)CC3)ncnc2s1 | 25.4% (inactive)
COc1ccc(S(=O)(=O)N2CCc3ccccc32)cc1C(=O)Nc1cc(S(C)(=O)=O)ccc1Cl | -1.51% (inactive)
NC(CSC1(c2ccccc2)c2ccccc2-c2ccccc21)C(=O)O (configuration not stated) | -0.913% (inactive)
COc1cccc2c(O)cc(=O)n(C)c12 | 26.6% (inactive)
O=C1NC(=O)C(CCc2ccccc2)(c2ccccc2)N1 (configuration not stated) | -4.85% (inactive)
NC(=S)c1ccc(C(N)=S)o1 | 61.8% (active)
O=C(NCCc1ccccc1)C1CCN(S(=O)(=O)c2ccc(Br)s2)CC1 | 60.5% (active)
O=C(Cc1ccc(S(=O)(=O)N2CCOCC2)s1)Nc1ccc(Br)c(C(F)(F)F)c1 | 0.772% (inactive)
CCn1c(=O)c2cc(C(=O)Nc3cccc(C(C)=O)c3)sc2c2ccccc21 | -0.698% (inactive)
CC(=O)Oc1ccc2c(c1)C(=O)c1ccccc1C2=O | 53.6% (active)
COc1ccccc1C(=O)c1ccccc1C(=O)c1ccccc1 | 1.1% (inactive)
Oc1ccc(-c2[nH]ncc2-c2nc3ccccc3s2)c(O)c1 | 66.5% (active)
O=c1c2ccccc2ncn1CCc1ccncc1 | 7.95% (inactive)
CCn1c(-c2cccnc2Cl)nc2cc(C)c(C)cc21 | 2.9% (inactive)
O=C(NCC1CCCCC1)NCC1CCCCC1 | 7.91% (inactive)
c1coc(CNc2ncnc3ccccc23)c1 | 6.44% (inactive)
N#CCc1c[nH]c2ccc([N+](=O)[O-])cc12 | 20% (inactive)
O=C1N=C(N2CCc3ccccc3C2)S/C1=C\c1ccc(O)cc1 | 70.6% (active)
CCOCCCNC(=O)C(NC(=O)c1ccc(=O)[nH]c1)c1ccc(C)cc1 (configuration not stated) | 4% (inactive)
COc1ccc2[nH]c(C)c(CCN(Cc3cccs3)C(=S)Nc3ccccc3OC)c2c1 | 57.4% (active)
O=C(Cc1ccc(Cl)cc1)c1ccccc1 | -1.54% (inactive)
CCOC(=O)Cn1c(=O)n(Cc2ccc(OC)cc2)c(=O)c2cccnc21 | 2.78% (inactive)
CN1CCN(/N=C/c2ccc(-c3ccc([N+](=O)[O-])cc3)o2)CC1 | 4.45% (inactive)

Structure (SMILES) | inhibition
NNC(=O)c1nnn(-c2nonc2N)c1CN1CCCC1 | 15.1% (inactive)
O=C(Nc1c(Br)cc2c(c1Br)Cc1cc([N+](=O)[O-])ccc1-2)C(Cl)Cl | -6.68% (inactive)
O=C(NN=Cc1ccccc1O)NN=Cc1ccccc1O | 6.12% (inactive)
CSc1ccc(S(=O)(=O)N2CCC(C(=O)NCCc3ccccc3)CC2)cc1 | -0.684% (inactive)
COc1ccc(CNCCCn2cnc3c(OCc4ccccc4)ncnc32)cc1 | 6.66% (inactive)
COc1ccc(Cl)cc1C=CC=Nc1ccc(S(N)(=O)=O)cc1 | -0.507% (inactive)
CC(NC(=O)c1ccccc1)C(=O)OCC(=O)Nc1cccc(S(=O)(=O)N2CCCC2)c1 (configuration not stated) | 1.68% (inactive)
COc1ccc(Nc2ccc3ccccc3c2)cc1 | -0.0929% (inactive)
CC1CN(c2nc(Nc3ccccc3)nc(N)c2[N+](=O)[O-])CC(C)O1 (configuration not stated) | 42% (inactive)
CC(C)c1ccc(/C=C/C(=O)NNC(=O)c2cccnc2)cc1 | 11.1% (inactive)
O=S(=O)(Cc1ccc(Cl)cc1Cl)c1ccc(Cl)cc1 | -0.684% (inactive)
O=c1nc(NO)ccn1C1CCCO1 (configuration not stated) | -3% (inactive)
COc1cc(O)c2c(=O)c3c(O)c(O)ccc3oc2c1OC | 50.1% (active)
CC(C)(C)OC(=O)N(Cc1ccccc1)Cc1ccc(OCc2cccc(NC(=O)c3ccccc3)c2)cc1 | -3.26% (inactive)
CC(=NNC(=S)N1CCCCCC1)c1ccccn1 | 0.973% (inactive)
Oc1ccc2nc(Cc3ccccc3)[nH]c2c1 | 10.9% (inactive)
O=C(NCCC1=CCCCC1)c1ccc(-n2cncn2)cc1 | 4.88% (inactive)
Cc1c(NS(=O)(=O)c2cccc(C(=O)Nc3ccc(SC(F)F)cc3)c2)c(=O)n(-c2ccccc2)n1C | -4% (inactive)
C[n+]1cccc(C(=O)O)c1 | 0.48% (inactive)
CC(=O)Oc1cccc(C(=O)Nc2ccccc2NC(=O)c2cccc(OC(C)=O)c2)c1 | -0.37% (inactive)
Cc1nc(N)nc(SCc2ccc([N+](=O)[O-])cc2)c1N | -3.28% (inactive)
CCN1CCC(O)(/C=C/c2ccc(C)cc2)C(C(=O)/C=C/c2ccc(C)cc2)C1 (configuration not stated) | -5.12% (inactive)
CC(=O)Oc1ccc2c(C)c(CC(C)O)c(=O)oc2c1 (configuration not stated) | 2.53% (inactive)
